Data as given in PubChem BioAssay AID540333 (Southern Research Specialized Biocontainment Screening …, 2011).
Screen size: about 10,000 compounds; about 320 (3.2%) were called active. The full list was thinned out, with actives kept by preference. Unmarked numbers belong to inactive results. No stated cut-off is given here; in the data, active means CPE inhibition mostly above about 9.1% (no sharp cut-off); inactive means mostly below about 7.2%.

Experiment: antivirals protecting cells from dengue CPE – CPE readout, HTS (AID 540333)
Conditions: Dengue virus CPE inhibition in host cells, at 20 µM; hits give high values

| Structure (SMILES) | CPE inhibition |
| --- | --- |
| CCOC(=O)c1sc(N/N=C/c2ccccc2)nc1C | 0.925% |
| CC(C(=O)NCC1CCCCC1)N1CCN(S(=O)(=O)/C=C/c2ccccc2)CC1 (stereo not drawn) | 0.61% |
| COc1cc2c(cc1OC)CN(C(=S)Nc1c(C)cccc1C)CC2 | inactive |
| O=C(OCC(=O)N1CCCCC1)c1cc(NS(=O)(=O)c2ccc(Cl)c([N+](=O)[O-])c2)ccc1O | 0.48% |
| COc1ccc(-c2cc(C(=O)OCC(=O)Nc3ccc4c(c3)OCO4)c3ccccc3n2)cc1 | 0.175% |
| O=C(CSc1nc2ccccc2s1)NC1CCCc2ccccc21 (stereo not drawn) | 0.775% |
| O=C1CC(N2C(=O)/C(=C/C=C/c3ccccc3)SC2=S)C(=O)N1c1ccccc1 (stereo not drawn) | 9.17% (active) |
| CCOc1ccc(S(=O)(=O)N2CCN(C(=S)NCc3ccco3)CC2)cc1 | 0.65% |
| CCCOC(=O)c1ccc(NC(=O)C(CC)CC)cc1 | inactive |
| O=C(Nc1cccc(Cl)c1)c1ccc(F)c(S(=O)(=O)NCc2ccc3c(c2)OCO3)c1 | 5.79% |
| COc1cc(NC(=O)COC(=O)/C=C/c2ccc(Cl)cc2Cl)cc(OC)c1 | 8.61% |
| CCO[C@@H]1OC(C(=O)O)=C[C@H](c2cn(C(C)=O)c3ccccc23)[C@H]1CCCO | inactive |
| CC(=O)Oc1ccccc1C1=NN(C(=O)/C=C/c2ccccc2)C(c2ccccc2)C1 (stereo not drawn) | 8.09% |
| Cc1ccc(CN2C(=O)C(CC(C)C)Nc3ncnc(N4CCN(c5ccccn5)CC4)c32)cc1 (stereo not drawn) | 2.52% |
| CC(C)(C)OC(=O)CNC(=O)c1[nH]cnc1C(=O)NC1CCN(C(=O)OC(C)(C)C)CC1 | inactive |
| Cc1cc(C)c(S(=O)(=O)Nc2ccccc2-c2ccccc2)c(C)c1 | 20.4% (active) |
| CCOC(=O)N1CCN(CC(O)COc2ccc(C)cc2C(C)(C)C)CC1 (stereo not drawn) | 2.44% |
| Cc1cccc(-c2nsc(SCC(=O)NCc3ccc4c(c3)OCO4)n2)c1 | 0.255% |
| CCOc1cc(/C=C(\C#N)C(N)=O)ccc1OS(=O)(=O)c1ccccc1 | 0.64% |
| C=CCNC(=S)N/N=C/c1ccc(N(CC)Cc2ccccc2)cc1 | 28.3% (active) |

| Structure (SMILES) | CPE inhibition |
| --- | --- |
| COc1ccc(NS(=O)(=O)c2ccc(OC)c(NC(=O)CCC3CCCCC3)c2)cc1 | 0.695% |
| O=S(=O)(NC1CCCCC1Nc1ccc(Cl)cc1)c1ccccc1 (stereo not drawn) | 12.2% (active) |
| S=C(NCCCNC(=S)Nc1ccccc1)Nc1ccccc1 | inactive |
| CCOC(=O)c1c(NC(=O)C2=C(C)NC(=S)NC2c2ccc(F)cc2F)sc(C)c1C (stereo not drawn) | 32.4% (active) |
| CC1=C(C(=O)Nc2ccc(F)c(F)c2)C(c2cccs2)NC(=S)N1 (stereo not drawn) | 0.675% |
| Cn1nccc1C(=O)Nc1ccn(C23CC4CC(CC(C4)C2)C3)n1 | 1.19% |
| CC(=O)NS(=O)(=O)c1ccc(NC(=O)C2c3ccccc3Oc3ccccc32)cc1 | inactive |
| COc1ccc(-n2c(CNc3ccc(C)cc3)nnc2SCc2ccccc2)cc1 | 13.1% (active) |
| COc1cc(C2Nc3ccccc3C(=O)N2c2ccccc2)c(Br)cc1OCC(=O)O (stereo not drawn) | inactive |
| O=C1COc2cc(ccc2[N+](=O)[O-])Oc2ccc(cc2Cl)C(=O)CCCCO1 | inactive |
| C=CCC(C(=O)Oc1c(C(C)(C)C)cc(C)cc1C(C)(C)C)c1ccccc1 (stereo not drawn) | 12.5% (active) |
| O=C1C=C(c2cc(C(F)(F)F)cc(C(F)(F)F)c2)C[C@@H](c2ccc3c(c2)OCO3)C1 | 17.9% (active) |
| CC(=O)NC(Cc1ccccc1)C(=O)OCC(=O)c1ccc(Br)cc1 (stereo not drawn) | inactive |
| Cc1cc(C(=O)N2CCN(c3ccc([N+](=O)[O-])cc3)CC2)no1 | inactive |
| Cc1c(N=C2NC(=O)/C(=C/c3ccc(O)cc3)S2)c(=O)n(-c2ccccc2)n1C | 0.27% |
| COc1ccc(CNC(=O)COC(=O)C2CCC(C(C)(C)C)CC2)cc1 (stereo not drawn) | 24.9% (active) |
| COCCNC(=O)c1onc(CSc2cccc(OC)c2)c1C(=O)NCCOC | 0.425% |
| CC(C)(C)C1CCC(=NNC(=O)CN(c2ccccc2)S(=O)(=O)c2ccccc2[N+](=O)[O-])CC1 (stereo not drawn) | inactive |
| CCOC(=O)C1=C(C)N(CCCCCC(=O)O)C(=O)NC1c1cccc([N+](=O)[O-])c1 (stereo not drawn) | 0.825% |
| CC(NC(=O)/C=C/c1cnc2ccccc2n1)C12CC3CC(CC(C3)C1)C2 (stereo not drawn) | 12.8% (active) |

| Structure (SMILES) | CPE inhibition |
| --- | --- |
| S=C(Nc1ccc(OCc2ccccc2)cc1)Nc1cccc(Cl)c1Cl | 0.45% |
| O=C(Nc1cc(Cl)cc(Cl)c1)C(c1ccccc1)N1CCCCC1 (stereo not drawn) | 3.29% |
| O=C1CN(C(=O)CSc2nnc(Nc3ccccc3)s2)c2ccccc2N1 | inactive |
| Cc1cccc(CN2CCc3c(OCC(=O)NCc4ccco4)cccc3C2=O)c1 | inactive |
| S=C(Nc1ccc(Oc2ccccc2)cc1)NC1CCCC1 | 0.255% |
| O=C(N=Nc1c(O)n(Cc2ccccc2)c2ccccc12)c1ccc(O)cc1 | 16.3% (active) |
| O=C(C[n+]1cc(-c2ccccc2)n2c1CCC2)Nc1nc(-c2ccccc2)cs1 | 4.34% |
| CCSc1nnc(CNC(=O)C23CC4CC(CC(C4)C2)C3)n1C1CCCCC1 | 5.44% |
| COc1cc(/C=N/NC(=O)C2COc3ccccc3O2)cc(OC)c1OC (stereo not drawn) | inactive |
| CC(C)/C=N/NC(=O)c1cccc(N2CCCC2=O)c1 | 0.335% |
| CCC(=O)Nc1ccc(NC(=O)/C=C/c2ccc(Cl)cc2)cc1 | 21.6% (active) |
| Cc1ccc(S(=O)(=O)NN=C2C3CC4CC(C3)CC2C4)cc1[N+](=O)[O-] | 0.27% |
| COc1ccc(CCNC(=O)COC(=O)C2CCCCC2)cc1 | 0.035% |
| Cc1onc(-c2c(F)cccc2Cl)c1C(=O)NC(=S)NCc1cccnc1 | inactive |
| CCC(=O)N1N=C(c2ccc(C)o2)CC1c1ccc(Br)cc1 (stereo not drawn) | inactive |
| O=C(Oc1cccc(/C=N/Nc2nc(Nc3ccccc3)nc(N3CCOCC3)n2)c1)c1ccco1 | inactive |
| C=CCN1c2ccccc2[C@]23C[C@@H](C(=O)OC)N(C(=O)NC4CCCC4)C2=NC(C(=O)OC)=C(C(=O)OC)[C@H]13 | 0.19% |
| Cc1cccc(-n2c(SCC(=O)Nc3ncc(Cl)cc3Cl)nc3ccccc32)c1 | 13.7% (active) |
